# Measurements from PubChem BioAssay (NCI).
# Compounds without any hit were thinned out: in the full panel of roughly 83,000, 20% have a hit.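 Each cell line was grown in a 96-well plate and treated with one concentration of compound for 48 hours. Values below 10 were considered active.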 The source made the active and inactive calls.
# Test system: HL-60(TB) leukemia
# Experiment: NCI-60 one-dose screen, 48 h (100 = growth as untreated, 0 = no growth, -100 = all killed)
# Conditions: 10 µM unless noted
row,Compound,growth
1,Cc1cc(NCCCCNc2ccnc3cc(Cl)ccc23)nc(Nc2ccc(C(=O)N3CCCC3)cc2)n1,14.7% (inactive)
2,COc1ccc(-c2cc(-c3cccnc3)nc3sc4c(=O)[nH]c(-c5ccc(Cl)cc5)nc4c23)cc1OC,90.3% (inactive)
3,COc1ccc(-c2cc(/C=C/C(=O)c3ccc(N)cc3)[nH]n2)cc1OC,20.1% (inactive)
4,CCCCCCCC/C=C\CCCCCCCCOc1ccc(CC(=O)NCC[N+](C)(C)C)cc1,-35.7% (active)
5,COc1cc(C2=NN(c3ccccc3)C(c3cccc(Nc4ccnc5cc(C(F)(F)F)ccc45)c3)C2)cc(OC)c1OC (centres undefined),94.8% (inactive)
6,Cc1ccc(S(=O)(=O)N(C)CCCCCC(=O)O)cc1,93.4% (inactive)
7,O=C(N/N=C\c1cc(Cl)ccc1[N+](=O)[O-])c1ccco1,107% (inactive)
8,Clc1ccc(/C=C2\CCCC3=C2N=C2SC=NN2C3c2ccc(Cl)cc2)cc1 (centres undefined),91.1% (inactive)
9,COC(=O)c1cc2oc(/C=C3/SC(=S)N(N)C3=O)cc2n1Cc1ccccc1,53.7% (inactive)
10,Cn1cc(-c2ccc3cc(-c4ccc(CC(=O)Nc5cc(C(C)(C)C)on5)cc4)cnc3c2)cn1,-14.3% (active)
11,Cc1nc2ccccc2c(C(=O)O)c1O,186% (inactive)
12,O=C(CCCNC(=O)c1nc(-c2ccccc2)n(-c2ccccc2)n1)NO,87.9% (inactive)
13,CSC[C@H](NC(=O)COc1cccc2cnccc12)C(=O)NC(Cc1ccccc1)C(O)C(=O)N1CSC[C@H]1C(=O)NC(C)(C)C (some centres undefined),140% (inactive)
14,Nc1ccn(C2O[C@H](CO)[C@@H](O)[C@H]2O)c(=O)n1 (some centres undefined),99.7% (inactive)
